Laboratory results from PubChem BioAssay (EPA / NIEHS).
Calls of active or inactive are those of the source. Rule for the calls: active = hit-call score of the fitted dose curve at least 0.9, where 1 is the maximum; inactive = score below 0.9.

Experiment: ATG_Ets_CIS: Attagene CIS-FACTORIAL HepG2 Assay for human Erythroblast Transformation Specific (ETS) (AID 2282941)
Details: HepG2 ETS cis-reporter transcription, actives raise or lower the signal
Summary of the method: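 Human HepG2 hepatoma cells were transiently transfected with promoter-driven reporter constructs and treated for 24 hours. Reporter transcripts were quantified by RT-PCR with fluorescent primer extension; bidirectional curve fitting used DMSO as reference.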
With `O=C1C(Cl)=C(Cl)C(=O)C(Cl)=C1Cl` the outcome was “inactive”.
For `N#CCCCCC#N`, the outcome was “inactive”.
In the case of `CC1CCC(=O)O1` (stereo not given), the outcome is reported as “inactive”.
In the case of `COc1cc(OC)c(OC)cc1C=O`, the outcome is reported as “inactive”.
In the case of `CC(C)c1ccc(O)cc1`, the outcome is reported as “inactive”.
In the case of `C[N+](C)(C)CC(=O)[O-]`, the outcome is reported as “inactive”.
For `CC(C)(c1cc(Cl)c(O)c(Cl)c1)c1cc(Cl)c(O)c(Cl)c1`, the outcome was “inactive”.
In the case of `O=C(NCNC(=O)NC1C(=O)NC(=O)N1CO)NC1C(=O)NC(=O)N1CO` (stereo not given), the outcome is reported as “inactive”.
With `[N-]=[N+]=CC(=O)OC[C@H](N)C(=O)O` the outcome was “inactive”.
For `COCC(=O)N(c1c(C)cccc1C)N1CCOC1=O`, the outcome was “inactive”.
For `CC(C)CCCCCCCOP(=O)(Oc1ccccc1)Oc1ccccc1`, the outcome was “inactive”.
For `CCC1CCC(=O)O1` (stereo not given), the outcome was “inactive”.
In the case of `C=COCCCl`, the outcome is reported as “inactive”.
In the case of `C=CCN(CC=C)C(=O)C(Cl)Cl`, the outcome is reported as “inactive”.
In the case of `CC[N+](=O)[O-]`, the outcome is reported as “inactive”.
For `CC(Cc1ccc(C(C)(C)C)cc1)CN1C[C@@H](C)O[C@@H](C)C1` (stereo not given in full), the outcome was “inactive”.
In the case of `[Cl-].[Cl-].[Cl-].[Yb+3]`, the outcome is reported as “inactive”.
For `CCOC(=O)N(C)N=O`, the outcome was “inactive”.
With `O=CNC(N1CCN(C(NC=O)C(Cl)(Cl)Cl)CC1)C(Cl)(Cl)Cl` (stereo not given) the outcome was “inactive”.
With `CCC[N+](=O)[O-]` the outcome was “inactive”.
With `CC(C)(O)C#N` the outcome was “inactive”.
For `CC(C)C#N`, the outcome was “inactive”.
For `S=c1[nH]c2ccccc2[nH]1`, the outcome was “inactive”.
In the case of `CCCCCc1cc(O)cc(O)c1`, the outcome is reported as “inactive”.
In the case of `c1ccc(Nc2ccc3ccccc3c2)cc1`, the outcome is reported as “inactive”.
In the case of `CSc1nc(N=[N+]=[N-])nc(NC(C)C)n1`, the outcome is reported as “inactive”.
For `CC=Cc1ccc2c(c1)OCO2`, the outcome was “inactive”.
In the case of `Cc1ccc(OP(=O)(Oc2ccc(C)cc2)Oc2ccc(C)cc2)cc1` (tested in a mixture with another compound), the outcome is reported as “inactive”.
In the case of `ClC1=C(Cl)[C@]2(Cl)[C@@H]3[C@@H](Cl)[C@H](Cl)C[C@@H]3[C@@]1(Cl)C2(Cl)Cl`, the outcome is reported as “inactive”.
For `O=S(=O)(c1ccccc1)c1ccccc1`, the outcome was “inactive”.
In the case of `CCC(C)c1cc(C(C)(C)C)cc(-n2nc3ccccc3n2)c1O` (stereo not given), the outcome is reported as “inactive”.
With `CC1(C)C(=O)NC(=O)NC1=O` the outcome was “inactive”.
In the case of `CC(=O)/C=C/c1ccccc1`, the outcome is reported as “inactive”.
With `c1ccc(P(c2ccccc2)c2ccccc2)cc1` the outcome was “inactive”.
For `CCOC(=O)COc1ccc(Cl)cc1Cl`, the outcome was “inactive”.
For `CCN(CC)C(=S)S`, the outcome was “inactive”.
With `N#Cc1cccc(C#N)c1` the outcome was “inactive”.
With `O=C1Nc2ccc(Cl)cc2C(c2ccccc2)=NC1O` (stereo not given) the outcome was “inactive”.
For `N#CC(c1ccccc1)c1ccccc1`, the outcome was “inactive”.
With `C[N+](C)=CCl` the outcome was “inactive”.
